The values below come from PubChem BioAssay (NCATS).

Assay [1] addresses Cellular tumor antigen p53 (Homo sapiens) (UniProt P04637). As to the kind of experiment: Primary qHTS for small molecule compounds that upregulate eGFP-tagged delta133p53alpha (in N-terminal) cells. (AID 2060322). Further: nearly all actives have a fitted effect of over 75% in size. Further: potency means the concentration at half of the fitted maximal effect.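 On activation: series mostly up to about 56 µM; 0% = DMSO vehicle and 100% = reference activator.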 The following applies: NCI-H358 eGFP-delta133p53alpha fluorescence, 24 h; activation: stronger effect = higher value. The method, boiled down: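 NCI-H358 cells pre-induced 24 h with 10 ng/ml doxycycline to express N-terminal eGFP-delta133p53alpha, then dosed 24 h at 37C without doxycycline; fixed, Hoechst-stained, GFP intensity by laser scanning cytometry, normalized to DMSO (0%) and 57.5 uM 5-azacytidine (100%).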

The target of assay [2] is Aldehyde dehydrogenase, mitochondrial (Homo sapiens) (UniProt P05091). The experiment in a line: qHTS for Inhibitors of the Aldehyde Dehydrogenase Family (ALDH2) Primary screen (AID 2061308).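 Further: plate controls were vehicle for no effect and reference inhibitor for full effect; nearly all actives have a fitted effect of over 55% in size.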
The target of assay [3] is Retinaldehyde dehydrogenase 3 (Homo sapiens) (UniProt P47895). As to the kind of experiment: qHTS for Inhibitors of the Aldehyde Dehydrogenase Family (ALDH1A3) Primary screen (AID 2061315).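 Further: plate controls were DMSO vehicle for no effect and reference inhibitor for full effect.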
A short description of assay [4]: BET inhibitor-based combinations targeting novel dependencies in MECOM-rearranged (r) AML: SET-2 cell line (AID 2202231). Further: nearly all actives have a fitted effect of over 35% in size. Further: potency means the concentration at half of the fitted maximal effect.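 On viability: plate controls were DMSO treated cells for no effect and wells without cells for full effect.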 Conditions: SET-2 AML cells viability, CellTiter-Glo luminescence, 48 h; viability: stronger effect = lower value, concentration not given here. The method, boiled down:
(§1)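 500 cells/well; 11-pt dose curve; 48 h, standard incubator; CellTiter-Glo luminescence after 15 min RT; DMSO/empty-well normalization; AUC plus Z-AUC (mean-centered within each line).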

Assay [5] is described as follows: BET inhibitor-based combinations targeting novel dependencies in MECOM-rearranged (r) AML: OCI-AML3 cell line (AID 2202232). Further: nearly all actives have a fitted effect of over 35% in size. Further: potency means the concentration at half of the fitted maximal effect. The following applies: Potency: OCI-AML3 viability. In outline: as §1
A short description of assay [6]: BET inhibitor-based combinations targeting novel dependencies in MECOM-rearranged (r) AML: MV-4-11 cell line (AID 2202233). Further: nearly all actives have a fitted effect of over 45% in size. Further: potency means the concentration at half of the fitted maximal effect. The method, boiled down:
(§2)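 Cells were plated at 500 per well and exposed to each drug across an 11-point dose range for 48 hr at standard incubator conditions. Viability was read by CellTiter-Glo luminescence, and activity was expressed as AUC and per-cell-line Z-transformed AUC.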

Assay [7] can be described thus: BET inhibitor-based combinations targeting novel dependencies in MECOM-rearranged (r) AML: HNT-34 cell line (AID 2202234). Further: nearly all actives have a fitted effect of over 35% in size. Further: potency means the concentration at half of the fitted maximal effect. In outline:
as §2

A short description of assay [8]: BET inhibitor-based combinations targeting novel dependencies in MECOM-rearranged (r) AML: UCSD-AML1 cell line (AID 2202235). Further: nearly all actives have a fitted effect of over 40% in size. Further: potency means the concentration at half of the fitted maximal effect. In outline:
as §2

Assay [9] is described as follows: BET inhibitor-based combinations targeting novel dependencies in MECOM-rearranged (r) AML: AML-191 cell line (AID 2202236; further: nearly all actives have a fitted effect of over 35% in size; further: potency means the concentration at half of the fitted maximal effect). The method, boiled down:
as §1

Assay [10] is described as follows: BET inhibitor-based combinations targeting novel dependencies in MECOM-rearranged (r) AML: AML-194 cell line (AID 2202237; further: nearly all actives have a fitted effect of over 40% in size; further: potency means the concentration at half of the fitted maximal effect). In outline:
as §1

The target of assay [11] is Aldehyde dehydrogenase 1A1 (Homo sapiens) (UniProt P00352). As to the kind of experiment: qHTS for Inhibitors of the Aldehyde Dehydrogenase Family (ALDH1A1) Confirmatory screens (AID 2061316). Further: on the % scale 0 is the no-effect control and ±100 the full control effect; nearly all actives have a fitted effect of over 65% in size.

“And” between values parts separate entries of the source, which are not always exact repeats. Equal entries are not always repeated. Results filed as inconclusive are left out. Values without a mark were called inactive. The source made the active and inactive calls. The call rests on the fitted dose curve; in most records, active means well fitted curve in the direction sought with a large enough effect; inconclusive means small, poorly fitted or top-dose-only effect, or another doubt; inactive means no such curve, though single readings can be large; an effect the other way counts as inactive or inconclusive.

Sequence of Cellular tumor antigen p53 (Homo sapiens) (P04637 whole entry, looked up): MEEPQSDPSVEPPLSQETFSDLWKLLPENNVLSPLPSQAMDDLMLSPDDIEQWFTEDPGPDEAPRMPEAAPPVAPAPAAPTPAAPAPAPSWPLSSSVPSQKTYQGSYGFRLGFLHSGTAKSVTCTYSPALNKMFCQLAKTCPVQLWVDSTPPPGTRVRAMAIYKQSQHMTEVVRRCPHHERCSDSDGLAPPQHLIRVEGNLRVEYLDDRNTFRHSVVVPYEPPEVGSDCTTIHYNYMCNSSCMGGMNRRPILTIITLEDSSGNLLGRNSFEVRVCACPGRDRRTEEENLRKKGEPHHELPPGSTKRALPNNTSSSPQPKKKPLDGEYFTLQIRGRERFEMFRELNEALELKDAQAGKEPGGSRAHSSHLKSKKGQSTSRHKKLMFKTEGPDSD

Consider `Cn1c(=O)n(-c2ccc(C(C)(C)C#N)cc2)c2c3cc(-c4cnc5ccccc5c4)ccc3ncc21`, for which, in assay [1], the activation was 13% and 27.3%. Also, the Potency result in [2] and in assay [3] was “inactive” throughout. Also, the Potency was 170 nM (active) in [4]; 241 nM (active) in assay [5]; 170 nM (active) in [6]; 135 nM (active) in [7]; 42.8 nM (active) in [8]; 42.8 nM (active) in assay [9].

On to `c1cc(-c2cnn3cc(-c4ccc(N5CCNCC5)cc4)cnc23)c2cccnc2c1`, for which the Potency is 15.1 µM (active) in assay [1]; 5250 nM (active) in assay [4]; 16600 nM (active) in assay [5]; 3320 nM (active) in assay [6]; 11800 nM (active) in assay [7]; 8330 nM (active) in assay [8]. Further, the Potency in assay [9] was 4680 nM (active); in assay [10], 2950 nM (active). The Potency entry in assay [2] and in [3] was “inactive” throughout.

On to `c1cncc(CN2CCC(n3ncc4c(N5CCOCC5)nc(-c5ccc6[nH]ccc6c5)nc43)CC2)c1`, for which, in assay [1], the activation was -11.7% and 12.5%. Besides, the Potency result in [2] and in assay [3] was “inactive” throughout. In addition, the Potency in assay [4] is 3720 nM (active); in assay [5], 7420 nM (active); in [6] it was 3720 nM (active); in assay [7], 2950 nM (active); in assay [8], 833 nM (active).

For the compound `FC(F)(F)c1ccc(Nc2nc(-c3c(C(F)(F)F)nc4ccccn34)cs2)cc1`, the activation in [1] was -3.82%. For the same compound, the Potency result in [2] and in assay [3] was “inactive” in each case. For the same compound, the Potency was 833 nM (active) in [4]; 417 nM (active) in assay [5]; 417 nM (active) in assay [6]; 332 nM (active) in [7]; 332 nM (active) in [8]; 296 nM (active) in [9]. Also, the Potency in assay [10] was 332 nM (active).

As to `COC(=O)c1ccc2c(C(=Nc3ccc(N(C)C(=O)CN4CCN(C)CC4)cc3)c3ccccc3)c(O)[nH]c2c1`, in assay [1], the activation was 5.68%. Further, the Potency entry in [2] and in assay [3] was “inactive” throughout. The Potency is 11800 nM (active) in [4]; 10500 nM (active) in assay [5]; 166 nM (active) in assay [6]; 1320 nM (active) in [7]; 5250 nM (active) in assay [8]; 5250 nM (active) in [9].

Take `CCC(O)C(C)C1CCC(C(C)C(=O)O)O1` (stereo not given): the activation in [1] was 13.4%. For the same compound, the Potency entry in [2], in assay [3] and in [11] was “inactive” in each case.

For the compound `Cc1ncc(NC(=O)c2ccc(CN3CCN(C)CC3)c(C(F)(F)F)c2)cc1Nc1nccc(-c2cccnc2)n1`, the Potency was 23.9 µM (active) in assay [1]; 23500 nM (active) in assay [4]; 14800 nM (active) in assay [5]; 3320 nM (active) in assay [6]; 29.5 nM (active) in [7]; 18600 nM (active) in assay [9]. In assay [10], the Potency is 23500 nM (active). The Potency entry in assay [2], in assay [3] and in assay [8] was “inactive” throughout.

On to `O=C(Nc1nc2cccc(-c3ccc(CN4CCS(=O)(=O)CC4)cc3)n2n1)C1CC1`, for which the Potency in assay [1] was 43.2 µM (active) and 34.3 µM (active); in [4] it was 18600 nM (active); in assay [5], 14800 nM (active); in assay [6], 3320 nM (active); in assay [7], 14800 nM (active); in [8] it was 5900 nM (active). The Potency in assay [9] is 9340 nM (active); in assay [10], 13200 nM (active). Moreover, the Potency result in assay [2] and in assay [3] was “inactive” each time.

In the case of `C=C1C(=O)[C@@]23C(CC[C@@H]1[C@H]2O)[C@@]12CO[C@]3(O)[C@@H](O)[C@@H]1C(C)(C)CC[C@@H]2O` (stereo not given in full), the Potency is 27.3 µM (active) in [1]; 9340 nM (active) in [4]; 3320 nM (active) in [5]; 2630 nM (active) in assay [6]; 2350 nM (active) in [7]; 5900 nM (active) in [8]. For the same compound, the results for the Potency in [9] and in [10] were 8330 nM (active) and 11800 nM (active), respectively. For the same compound, the Potency result in assay [2] and in assay [3] was “inactive” each time.

`CCC(CC)CC1(C(=O)Nc2ccccc2SC(=O)C(C)C)CCCCC1`: the activation in assay [1] was 18.8%. Further, the Potency result in assay [2], in assay [3], in assay [5], in [6], in [7] and in assay [8] was “inactive” each time. Also, the Potency result in assay [9] and in assay [10] was “inactive” each time. Besides, the viability in assay [4] is 117%.

`CC1=C(CO)C(=O)O[C@@H]([C@@H](C)[C@H]2CC[C@H]3[C@@H]4C[C@H]5O[C@]56[C@@H](O)C=CC(=O)[C@]6(C)[C@H]4CC[C@]23C)C1`: the Potency in assay [1] is 1.47 µM (active); in assay [4], 590 nM (active); in assay [5], 742 nM (active); in [6], 662 nM (active); in assay [7], 118 nM (active); in assay [8] it was 417 nM (active). The Potency in [9] and in assay [10] was 372 nM (active) each time. Also, the Potency entry in assay [2] and in assay [3] was “inactive” throughout.

For the compound `N#Cc1ccc(C2CCCc3cncn32)cc1` (stereo not given), the activation in assay [1] is -5%. For the same compound, the Potency result in [2], in assay [3], in [5], in assay [6], in [7] and in assay [8] was “inactive” each time. The Potency entry in [9] and in [10] was “inactive” throughout. Also, the viability in assay [4] was 109%.

`OCc1ccccc1O[C@@H]1O[C@H](CO)[C@@H](O)[C@H](O)[C@H]1O`: the activation in assay [1] was 2.68%. The Potency entry in [2], in [3], in assay [5], in assay [6], in [7] and in [8] was “inactive” in each case. Further, the Potency entry in [9] and in [10] was “inactive” each time. Besides, the viability in [4] was 115%.

As to `Cc1cc(O)c(-c2ccc([C@@H](C)CN(C)C)cc2)c2c1[nH]c(=O)c1sccc12`, the Potency is 0.301 µM (active) in assay [1]; 148 nM (active) in [4]; 132 nM (active) in [5]; 83.3 nM (active) in assay [6]; 148 nM (active) in assay [7]; 93.4 nM (active) in assay [8]. Moreover, the values for the Potency in assay [9] and in assay [10] were 118 nM (active) and 417 nM (active), respectively. Moreover, the Potency entry in assay [2] and in [3] was “inactive” throughout.

Turning to `CCOC(=O)[C@H]1O[C@@H]1C(=O)N[C@@H](CC(C)C)C(=O)NCCC(C)C`, in assay [1], the activation is 4.33%. In addition, the Potency result in [2], in assay [3], in [7], in assay [8], in assay [9] and in assay [10] was “inactive” in each case. For the same compound, in assay [4], the viability was 108%. For the same compound, the Potency in [5] is 18600 nM (active); in assay [6], 14800 nM (active).
